Experimental data from PubChem BioAssay (NCATS).
Records with an inconclusive call do not appear. Calls of active or inactive are those of the source. Unless noted, calls follow the shape of the dose curve; as a rule, active = well fitted curve in the direction sought with a large enough effect; inconclusive = small, poorly fitted or top-dose-only effect, or another doubt; inactive = no such curve, though single readings can be large; an effect the other way counts as inactive or inconclusive.

Key:
[1] = qHTS for Inhibitors of the Functional Ribonucleoprotein Complex (vRNP) of Lassa (LASV) Arenavirus: LASV Primary Screen - GLuc reporter signal (AID 1347082; calls by dose curve; tested in HEK293 reporter line; also: series mostly up to about 57 µM; nearly all actives have a fitted effect of over 60% in size)
[2] = qHTS for Inhibitors of the Functional Ribonucleoprotein Complex (vRNP) of Lassa (LASV) Arenavirus: Viability assay - alamar blue signal for LASV Primary Screen (AID 1347083; calls by dose curve; tested in HEK293 reporter line; also: series mostly up to about 57 µM; nearly all actives have a fitted effect of over 80% in size)
[3] = target: Nucleoprotein (Lymphocytic choriomeningitis virus (strain Armstrong)) (UniProt P09992); experiment: qHTS for Inhibitors of the Functional Ribonucleoprotein Complex (vRNP) of Lymphocytic Choriomeningitis Arenaviruses (LCMV): LCMV Primary Screen - GLuc reporter signal (AID 1347086; calls by dose curve; also: series mostly up to about 57 µM; nearly all actives have a fitted effect of over 70% in size)
[4] = qHTS for Inhibitors of the Functional Ribonucleoprotein Complex (vRNP) of Lymphocytic Choriomeningitis Arenaviruses (LCMV): Viability assay - alamar blue signal for LCMV Primary Screen (AID 1347085; calls by dose curve; tested in HEK293 reporter line; also: series mostly up to about 57 µM; nearly all actives have a fitted effect of over 80% in size)
[5] = qHTS of pediatric cancer cell lines to identify multiple opportunities for drug repurposing: Primary screen for TC32 cells (AID 1347089); also: nearly all actives have a fitted effect of over 60% in size
In short: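 Measured quantity: luminescence from CellTiter-Glo, reflecting metabolically active TC32 cells following 48 h of compound. Curves came straight from multi-point titrations, with 8 or 11 points in primary and 11 in confirmatory screening.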

[6] = qHTS of pediatric cancer cell lines to identify multiple opportunities for drug repurposing: Primary screen for DAOY cells (AID 1347090); also: series mostly up to about 46 µM; nearly all actives have a fitted effect of over 55% in size
In short: (§1)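 Eight- or eleven-point concentration series, 48 h treatment at 37 degrees C in growth media; readout CellTiter-Glo luminescence. Potency and efficacy were taken from the concentration-response curves.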

[7] = qHTS of pediatric cancer cell lines to identify multiple opportunities for drug repurposing: Primary screen for A673 cells (AID 1347092); also: nearly all actives have a fitted effect of over 45% in size
In short: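 Cells are plated, rested 5 h, dosed by pintool, incubated 48 h, then lysed with CellTiter-Glo and read by luminescence. DMSO is the neutral control; bortezomib at 2.3 uM final is the positive control.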

[8] = qHTS of pediatric cancer cell lines to identify multiple opportunities for drug repurposing: Primary screen for SJ-GBM2 cells (AID 1347091)
In short: as §1

Measured: Potency

Nucleoprotein (Lymphocytic choriomeningitis virus (strain Armstrong)), sequence (P09992 whole entry, looked up): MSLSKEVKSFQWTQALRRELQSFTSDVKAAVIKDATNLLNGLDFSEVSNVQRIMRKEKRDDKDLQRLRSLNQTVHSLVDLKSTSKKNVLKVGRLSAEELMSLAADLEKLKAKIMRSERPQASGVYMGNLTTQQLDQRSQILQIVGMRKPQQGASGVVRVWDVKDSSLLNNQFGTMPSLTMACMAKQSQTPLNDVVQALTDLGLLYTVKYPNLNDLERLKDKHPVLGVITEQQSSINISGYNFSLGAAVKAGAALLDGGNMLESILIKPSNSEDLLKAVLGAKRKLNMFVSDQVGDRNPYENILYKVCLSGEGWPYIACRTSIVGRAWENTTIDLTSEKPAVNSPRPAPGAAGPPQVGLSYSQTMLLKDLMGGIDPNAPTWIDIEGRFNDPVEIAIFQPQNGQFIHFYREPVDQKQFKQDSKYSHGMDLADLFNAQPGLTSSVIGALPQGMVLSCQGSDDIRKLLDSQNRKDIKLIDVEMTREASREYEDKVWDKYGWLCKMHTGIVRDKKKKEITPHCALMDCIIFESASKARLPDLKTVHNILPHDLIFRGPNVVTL

Cc1c(N)nc([C@H](CC(N)=O)NC[C@H](N)C(N)=O)nc1C(=O)N[C@H](C(=O)N[C@H](C)[C@@H](O)[C@H](C)C(=O)N[C@H](C(=O)NCCc1nc(-c2nc(C(=O)NCCCCN=C(N)N)cs2)cs1)[C@@H](C)O)[C@@H](O[C@@H]1O[C@@H](CO)[C@@H](O)[C@H](O)[C@@H]1O[C@H]1O[C@H](CO)[C@@H](O)[C@H](OC(N)=O)[C@@H]1O)c1cnc[nH]1
inactive: [1] | [2] | [3]

C[C@]12CC[C@@H]3c4ccc(OC(=O)N(CCCl)CCCl)cc4CC[C@H]3[C@@H]1CC[C@@H]2OP(=O)(O)O
inactive: [1] | [2] | [4] | [3] | [5] | [6] | [7]

CC(C)(C)NCC(O)c1cc(Cl)c(N)c(C(F)(F)F)c1 (stereo not drawn)
inactive: [1] | [2] | [4] | [3] | [5] | [6] | [7]

c1ccc(N2CCNCC2)cc1
inactive: [1] | [2] | [4] | [3] | [5] | [6] | [7]

C[C@]12Cc3cn[nH]c3C[C@@H]1CC[C@@H]1[C@@H]2CC[C@@]2(C)[C@H]1CC[C@]2(C)O
inactive: [1] | [2] | [4] | [3] | [5] | [7]

O=C1OC(CCN2CCCCC2)OC1(c1ccccc1)c1ccccc1 (stereo not drawn)
inactive: [1] | [2] | [4] | [3] | [5] | [8]

Clc1ccc(C(c2ccc(Cl)cc2)C(Cl)(Cl)Cl)cc1
inactive: [1] | [2] | [4] | [3] | [5] | [8]

CC[N+]1(CC)CCC(OC(=O)C(O)(c2ccccc2)c2ccccc2)C1 (stereo not drawn)
inactive: [1] | [2] | [4] | [3] | [5] | [6] | [7]

CCN(CC)CCc1c[nH]c2ccccc12
inactive: [1] | [2] | [4] | [3] | [5] | [6] | [7]

O=C1OC(c2ccc(O)c(S(=O)(=O)O)c2)(c2ccc(O)c(S(=O)(=O)O)c2)c2c(Br)c(Br)c(Br)c(Br)c21
inactive: [1] | [2] | [4] | [3] | [5] | [6] | [7]

COc1cc(CCN)cc(OC)c1OC
inactive: [1] | [2] | [4] | [3] | [5] | [6] | [7]

COc1cccc([C@@]2(O)CCCC[C@@H]2CN(C)C)c1
inactive: [1] | [2] | [4] | [3] | [5] | [6] | [7]

CCN[C@@H](C)Cc1cccc(C(F)(F)F)c1
inactive: [1] | [2] | [4] | [3] | [5] | [6] | [7]

COCC(=O)Nc1c(I)c(C(=O)NCC(O)CO)c(I)c(C(=O)N(C)CC(O)CO)c1I (stereo not drawn)
inactive: [1] | [4] | [3]

CC(=O)OC[C@H]1O[C@@H](n2ncc(=O)[nH]c2=O)[C@H](OC(C)=O)[C@@H]1OC(C)=O
inactive: [4] | [3]

CNCCCCOc1ccccc1Cc1ccccc1
inactive: [4] | [3]

Nc1ccc(C(=O)Nc2ccccc2N)cc1
inactive: [1] | [3]
